# IL-1B inflam inh = blocks inflammasome-driven IL-1 beta release; THP-1 LPS/ATP IL-1B secretion, AlphaLISA, 16 h; stronger effect = lower value; activity change, % at 57.5 µM; hit rate 4.7% among 360,000; AID 743279; in the data active = activity change below about -50%; inconclusive = mostly about -30% to -49%; also: % is scaled to controls: 0 for no effect and ±100 for the full control effect
#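 Secreted IL-1B measured by AlphaLISA bead assay after 16 h compound exposure of THP-1 cells; compounds (final up to 57.5 uM) added 1 h before LPS (250 ng/mL) and ATP (1.25 mM) stimulation; lower signal means less secretion.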
# ClpP mod = qHTS Assay for Activators of ClpP; ATP-dependent Clp protease proteolytic subunit (Bacillus subtilis (strain 168)), P80244; purified B. subtilis ClpP, FRET peptide cleavage, 20 min; Potency, µM (doses to about 57.5 µM), for inactives: at the top dose activity change, negative = active; hit rate 1.9% among 340,000; active = well fitted falling curve with a large enough effect; inconclusive = small, poorly fitted or top-dose-only effect; inactive = no such curve, though single readings can be large or run the other way; also: potency is read from the fitted curve at half-maximal effect; the source files actives as falling curves though it sought activators and does not explain the sign; nearly all actives have a fitted effect of over 65% in size
#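 FRET quenching reversal measured ClpP activation: 10 microg/mL B. subtilis ClpP at pH 8 with the FRET-FV decapeptide, read at 430 nm after 320 nm excitation. The 20-min minus 0-min signal was scaled between DMSO/no-enzyme wells and ADEP (5.8 microM final).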
# DT40 TDP1 CPT = DT40-hTDP1 cell growth loss with CPT | AID 686979 | Potency, µM (series often up to 46.2 µM), without a hit: at the top dose activity change, negative = growth inhibition, usual class: inhibitors | chicken DT40 Tdp1-/-;hTDP1 cells + 20 nM CPT, ATP luminescence, 48 h | hit rate 12% among 420,000; also: potency is read from the fitted curve at half-maximal effect; % is scaled to controls: 0 for no effect and ±100 for the full control effect; nearly all actives have a fitted effect of over 55% in size
#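 Cell growth measured by CellTiter-Glo luminescence after a minimum 48 h, 37 C compound exposure with 20 nM CPT in Tdp1-knockout DT40 cells stably expressing hTDP1, seeded 400/well; qHTS titration format.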
# TDP1 cell noCPT = qHTS for Inhibitors of human tyrosyl-DNA phosphodiesterase 1 (TDP1): qHTS in cells in absence of CPT; DT40 Tdp1-/- hTDP1 cells, no CPT, ATP luminescence, 48 h; Potency, µM (top dose mostly 46.2 µM), without a hit: at the highest dose activity change, negative = growth inhibition, most hits filed as inhibitors; hit rate 15% among 420,000; AID 686978, 2013; also: potency is read from the fitted curve at half-maximal effect; % is scaled to controls: 0 for no effect and ±100 for the full control effect; nearly all actives have a fitted effect of over 55% in size
#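 Readout: luminescence from CellTiter-Glo after 30 min in the dark at RT. Cells: DT40 Tdp1-/- with stable hTDP1, 400/well. Exposure: compounds alone, ≥48 hr, 37 °C.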
# DRD3 antagonist = D3 dopamine receptor (human) antagonism | P35462 | D3R cells, DiscoveRx beta-arrestin luminescence, antagonist mode; stronger effect = lower value | max response, negative = inhibition, % | hit rate 2.5% among 360,000 | AID 652054; in the data active = max response below about -50%; inconclusive = no clear call, values can overlap the other calls; also: % is scaled to controls: 0 for no effect and ±100 for the full control effect
# Target sequence (P35462 whole entry, looked up): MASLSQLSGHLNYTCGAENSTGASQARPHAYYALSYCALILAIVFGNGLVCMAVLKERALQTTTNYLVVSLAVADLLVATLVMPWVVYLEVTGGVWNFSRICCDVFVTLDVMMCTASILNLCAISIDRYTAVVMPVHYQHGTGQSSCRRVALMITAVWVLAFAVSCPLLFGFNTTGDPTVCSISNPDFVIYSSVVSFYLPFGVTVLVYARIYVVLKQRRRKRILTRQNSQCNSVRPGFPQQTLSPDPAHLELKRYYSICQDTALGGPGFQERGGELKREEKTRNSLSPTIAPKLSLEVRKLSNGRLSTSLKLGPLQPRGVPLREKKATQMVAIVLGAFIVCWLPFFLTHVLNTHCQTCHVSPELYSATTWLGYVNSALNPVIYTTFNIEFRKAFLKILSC
#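 Cells plated overnight at 1500 cells/well, then exposed to library compounds with dopamine controls for 90 minutes at 37 degrees C. DiscoveRx reagent added for 30–60 minutes at room temperature; luminescence read, quantitative HTS format.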
# D3 ag = D3 dopamine receptor (human) agonism; D3R DiscoveRx beta-arrestin cells, luminescence, 90 min; max activation, %; hit rate 0.58% among 410,000; in the data active = max activation above about 30%; also: 0% is about no effect
#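 Agonist mode: compounds and dopamine controls were applied to plated cells for 90 min at 37 degrees C after an overnight attachment at 1500 cells/well. Luminescent read-out followed 30 - 60 minutes at room temperature with DiscoveRx detection reagent.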
# * hit, by the source's call; i = inactive; u = inconclusive; x = not tested or not shown. Sampled rows, rich in hits. Any-hit rate of the full collection: about 21%. Unless noted, calls follow the shape of the dose curve; as a rule, active = well fitted inhibition curve with a large enough effect; inconclusive = small, poorly fitted or top-dose-only effect; inactive = flat fitted curve, though single readings scatter.
SMILES,IL-1B inflam inh,ClpP mod,DT40 TDP1 CPT,TDP1 cell noCPT,DRD3 antagonist,D3 ag
CCOc1ccc(OCC(=O)NCCS(=O)(=O)N2CCN(c3ccc(OC)cc3)CC2)cc1,x,-12.0%,-1.8%,-18.2%,x,10.4
Cc1ccccc1CS(=O)(=O)c1nnc([C@H](CC(C)C)NC(=O)OC(C)(C)C)o1,-67.0*,-1.1%,2.24µM*,2.82µM*,-65.9*,-59.1
CC(=O)Oc1ccc2oc(-c3ccccc3)c(C(N)=O)c2c1,0.0,3.1%,u,u,7.4,1.1
CCN(CC)CCNc1cccc2sc3ccccc3c(=O)c12,0.0,-2.6%,23.1µM*,18.4µM*,-28.3,-12.4
CC(=O)/C=C/c1ccc2c(c1)S(=O)(=O)N(C1CCCC1)[C@H]2CC(C)=O,x,-2.4%,15.8µM*,7.08µM*,x,x
CCOc1ccc(NS(=O)(=O)c2ccc3[nH]c(=O)[nH]c3c2)cc1,-0.4,x,-15.1%,u,-25.5,-7.7
Cc1onc(-c2ccccc2Cl)c1C(=O)OCN1C(=O)c2ccccc2C1=O,25.0,2.1%,-25.7%,u,0.0,0.6
CC1(c2ccc(Cl)cc2)NC(=O)N(CC(=O)N2CCN(S(=O)(=O)c3ccccc3)CC2)C1=O (stereo not drawn),-3.1,-0.4%,u,u,6.3,-10.9
COc1ccccc1CCC(=O)OCC(=O)NC1CC1,9.9,x,15.7%,-19.0%,9.4,5.0
COn1c(SCc2ccc(C)cc2C)nc2ccccc2c1=O,6.7,0.5%,20.6µM*,18.4µM*,-6.7,5.5
O=C(Cn1cc(SCc2cccc(Cl)c2)c2ccccc21)N1CCCCCC1,x,3.6%,u,u,x,-15.1
COc1cc2cc(CN(Cc3cccs3)C(=S)Nc3ccc(C)cc3)c(=O)[nH]c2cc1OC,-8.6,u,25.9µM*,16.4µM*,-4.6,-3.0
COc1ccccc1CCNC(=O)C1CCC(=O)N(Cc2ccccc2OC)C1 (stereo not drawn),-10.3,-0.1%,-17.7%,-21.9%,-22.6,-2.6
c1ccc(COc2cccc(CN3CCc4ccccc4C3)c2)cc1,18.3,x,-10.3%,-12.7%,-87.0*,-23.0
CCN(CC)S(=O)(=O)c1cccc(NC(=O)c2cc(-c3cccs3)nn2-c2ccccc2)c1,7.3,-28.4%,20.6µM*,14.6µM*,-7.7,-6.4
COc1cc(NS(C)(=O)=O)ccc1Cc1c2ccccc2nc2ccccc12,x,x,0.082µM*,0.164µM*,x,x
COc1ccc(/C=N/NC(=O)c2nn(-c3ccccc3)c(=O)c3c(N)scc23)cc1,-20.1,2.6%,10.3µM*,8.2µM*,u,-3.9
O=C(NC(=S)Nc1ccc2oc(-c3cccnc3)nc2c1)c1cccc(Cl)c1,-1.4,-4.8%,16.4µM*,u,61.6,1.7
N#Cc1c(-c2ccccc2)c(-c2ccccc2)nn(CC(=O)NNC(=O)Nc2ccc(Cl)cc2)c1=O,x,x,u,23.1µM*,-22.7,-14.3
CS(=O)(=O)N1c2ccccc2[C@]2([C@@]34C[C@H]5C(=O)N[C@@H](Cc6ccccc6)C(=O)N5[C@@H]3N(S(C)(=O)=O)c3ccccc34)C[C@H]3C(=O)N[C@@H](Cc4ccccc4)C(=O)N3[C@H]12,4.0,-1.3%,6.3%,-0.4%,-10.2,4.8
O=C(Nc1cc(C(F)(F)F)ccc1Cl)c1cc(-c2cccs2)nc2ccccc12,x,-7.0%,-11.3%,-28.8%,x,3.3
COc1ccc(Cc2nc3ccc(C(=O)N(C)CCc4cnn(C)c4)cc3o2)cc1OC,i,-0.7%,u,8.2µM*,-4.0,4.5
Cc1ccc(S(=O)(=O)CCc2nnc(NC(=O)c3cnccn3)s2)cc1,6.3,-0.8%,-18.0%,-17.8%,0.0,-7.9
CCn1nccc1C(=O)Nc1ccc(Cl)cc1Cl,x,-0.5%,-9.7%,-15.4%,-15.6,3.8

# Compound activity as filed in PubChem.
